In the supplement of paper PMC10981050:
“And” between values parts separate entries of the source, which are not always exact repeats. Identical values can stand only once. Counter-ions that a name gives are not always drawn.

Columns and labels:
Experiment in all cases: cell viability relative to vehicle control; higher = less cytotoxic
Settings in all cases: 10 µM
K562 = test system: K562
In short: (§1)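 Each screen used CRISPR-edited mutant and wild-type clones from four leukaemia lines. Compounds were acoustically dispensed at a single 10 µM dose, and CellTiter-Glo luminescence was read after 48 h with the supernatant first removed. Viability was analysed in Genedata Screener and given as percent of the on-plate vehicle control.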

MARIMO = test system: MARIMO
In short: as §1

MOLM14 = test system: MOLM14
In short: as §1

OCI-AML2 = test system: OCI-AML2
In short: as §1

Row | SMILES | cell viability (K562; SRSF2 genotype: SRSF2 P95H/wt) | cell viability (K562; SRSF2 genotype: SRSF2 wt/wt) [%] | cell viability (MARIMO; SRSF2 genotype: SRSF2 P95H/wt) [%] | cell viability (MARIMO; SRSF2 genotype: SRSF2 wt/wt) [%] | cell viability (MOLM14; SRSF2 genotype: SRSF2 P95H/wt) [%] | cell viability (MOLM14; SRSF2 genotype: SRSF2 wt/wt) [%] | cell viability (OCI-AML2; SRSF2 genotype: P95H/wt) [%] | cell viability (OCI-AML2; SRSF2 genotype: wt/wt) [%]
1 | O=C(c1ccc(OCCN2CCCCC2)cc1)c1c(-c2ccc(O)cc2)sc2cc(O)ccc12 [Evista (Raloxifene Hydrochloride)] | 75.3% and 80.4% | 81.3 | 79.3 | 77.8 | 76.2 | 81.3 | 82.7 | 77.2
2 | C=CC(=O)Nc1ccc2ncnc(Nc3ccc(OCc4cccc(F)c4)c(Cl)c3)c2c1 | 25.1% and 46.8% | 60 | 28.4 | 44.3 | 12.6 | 7.61 | 1.91 | 20.6
3 | c1ccc2c(c1)CCCC2C1=NCCN1 (stereo not given) [Tetrahydrozoline HCl] | 101% and 92.1% | 92.9 | 92.1 | 97.2 | 79.5 | 90.7 | 87.8 | 93.8
4 | O=C1c2ccccc2-c2n[nH]c3cccc1c23 | 95% and 105% | 95.8 | 72.3 | 72 | 45 | 33.1 | 53.1 | 48.7
5 | CCN1CCN(Cc2ccc(-c3cc4c(N[C@H](C)c5ccccc5)ncnc4[nH]3)cc2)CC1 | 3.36% and 7.86% | 8.31 | 52.9 | 58.4 | 12.6 | 11.8 | 13.8 | 23
6 | CC(/C=C/C=C(\C)C(=O)O[C@@H]1O[C@H](CO)[C@@H](O)[C@H](O)[C@H]1O)=C\C=C\C=C(C)\C=C\C=C(/C)C(=O)O[C@@H]1O[C@H](CO[C@@H]2O[C@H](CO)[C@@H](O)[C@H](O)[C@H]2O)[C@@H](O)[C@H](O)[C@H]1O [Crocin II] | 109% and 106% | 99.8 | 104 | 110 | 87.5 | 104 | 97.4 | 106
7 | CN1CCN(c2c(F)cc3c(=O)c(C(=O)O)cn4c3c2OCN4C)CC1 [Marbofloxacin] | 100% and 108% | 105 | 102 | 109 | 103 | 100 | 104 | 110
8 | COc1cc2c(N3CCN(C(=O)Nc4ccc(OC(C)C)cc4)CC3)ncnc2cc1OCCCN1CCCCC1 [Tandutinib (MLN518)] | 86.7% and 96.2% | 83.2 | 83.7 | 100 | 17.1 | 14.4 | 34.3 | 43.5
9 | CCc1ccc(/C=C2/SC(=S)NC2=O)cc1 | 106% and 101% | 102 | 100 | 108 | 105 | 104 | 91 | 91.2
10 | O=C(NS(=O)(=O)c1ccc(Br)s1)c1ccc(Cl)cc1Cl | 92.9% and 102% | 103 | 97 | 98.4 | 61.8 | 83.3 | 73.9 | 87.6
11 | N#Cc1c(N)nc(NC2CC2)nc1N [Dicyclanil] | 96.3% and 102% | 105 | 94.5 | 105 | 104 | 102 | 107 | 99.9
12 | Cc1c(NC(=O)c2ccc(C(C)(C)C)cc2)cccc1-c1cn(C)c(=O)c(Nc2ccc(C(=O)N3CCOCC3)cc2)n1 | 94% and 92.1% | 90.8 | 91.5 | 97.4 | 96.1 | 93.4 | 82 | 87.4
13 | CS(=O)(=O)c1ccc(-c2cnc(N)c(C(=O)Nc3ccccc3)n2)cc1 | 108% and 109% | 116 | 113 | 110 | 109 | 110 | 98.9 | 91.7
14 | Cc1c(CN2CCN(C(=O)[C@H](C)O)CC2)sc2c(N3CCOCC3)nc(-c3cnc(N)nc3)nc12 [Apitolisib (GDC-0980, RG7422)] | 43.1% and 43.8% | 38.9 | 39.7 | 33.8 | 21.7 | 21.6 | 5.46 | 14.5
15 | CO[C@@]1(NC(=O)CSC[C@@H](N)C(=O)O)C(=O)N2C(C(=O)O)=C(CSc3nnnn3C)CS[C@@H]21 [Cefminox Sodium] | 103% | 99 | 105 | 109 | 96 | 106 | 99.4 | 98
16 | N#CSc1cc(SC#N)c(N)nc1N | 8.53% and 15.5% | 33.9 | 4.65 | 1.5 | 3.35 | 0.44 | 0.31 | 0.95
17 | S=c1[nH]cnc2nc[nH]c12 [Mercaptopurine (6-MP)] | 58.5% and 51.3% | 34.1 | 82.1 | 85.9 | 74.4 | 63.6 | 83.2 | 90
18 | CCCNC[C@]1(O)[C@H](C)O[C@@H](O[C@H]2[C@H](C)[C@@H](O[C@@H]3O[C@H](C)C[C@H](N(C)C)[C@H]3O)[C@](C)(O)C[C@@H](C)CN[C@H](C)[C@@H](O)[C@](C)(O)[C@@H](CC)OC(=O)[C@@H]2C)C[C@@]1(C)OC [Tulathromycin A] | 101% and 105% | 104 | 101 | 107 | 100 | 106 | 99.9 | 99
19 | COc1cc2c(cc1OC)CN(CCc1ccc(NC(=O)c3cc(OC)c(OC)cc3NC(=O)c3cnc4ccccc4c3)cc1)CC2 [Tariquidar] | 94.6% and 105% | 96.9 | 95.3 | 105 | 93.5 | 95.7 | 96.4 | 100
20 | COc1ccc(C[C@@H]2c3cc(OC)c(OC)cc3CC[N@+]2(C)CCC(=O)OCCCCCOC(=O)CC[N@@+]2(C)CCc3cc(OC)c(OC)cc3[C@H]2Cc2ccc(OC)c(OC)c2)cc1OC [Cisatracurium besylate (Nimbex)] | 93.3% and 95.8% | 92.4 | 79 | 94 | 70.7 | 93 | 99.5 | 111

Row | SMILES | cell viability (K562; SRSF2 genotype: SRSF2 P95H/wt) | cell viability (K562; SRSF2 genotype: SRSF2 wt/wt) [%] | cell viability (MARIMO; SRSF2 genotype: SRSF2 P95H/wt) [%] | cell viability (MARIMO; SRSF2 genotype: SRSF2 wt/wt) [%] | cell viability (MOLM14; SRSF2 genotype: SRSF2 P95H/wt) [%] | cell viability (MOLM14; SRSF2 genotype: SRSF2 wt/wt) [%] | cell viability (OCI-AML2; SRSF2 genotype: P95H/wt) [%] | cell viability (OCI-AML2; SRSF2 genotype: wt/wt) [%]
21 | CC1CCc2c(N3CCC(O)CC3)c(F)cc3c(=O)c(C(=O)O)cn1c23 (stereo not given) [Nadifloxacin] | 94% and 98.4% | 92.4 | 102 | 105 | 107 | 108 | 114 | 94
22 | COc1cc(C2Oc3ccc(C4Oc5cc(O)cc(O)c5C(=O)C4O)cc3OC2CO)ccc1O (stereo not given) [Isosilybin] | 92.6% and 89.8% | 85.4 | 99 | 106 | 104 | 98.9 | 96.8 | 95.3
23 | Cc1cc(CN2CCN(c3c(Br)cnc4nc(-c5ccc(N6CCN(C)CC6)cc5)[nH]c34)CC2)no1 | 19.6% and 18.5% | 24.2 | 88.8 | 87 | 0.57 | 0.62 | 6.22 | 1.52
24 | Cc1[nH]c2ccccc2c1CCNC(=O)c1cccs1 | 92% and 93.8% | 100 | 90 | 97.2 | 106 | 99.4 | 94.5 | 97.4
25 | COc1ccc2cc(-c3nc(-c4ccc([S+](C)[O-])cc4)[nH]c3-c3ccncc3)ccc2c1 (stereo not given) [Tie2 kinase inhibitor] | 79% and 60.2% | 93.8 | 88.6 | 95.9 | 101 | 94.6 | 78.5 | 84.3
26 | CN(C(=O)CNC(=O)/C=C/c1cccc(Cl)c1)C1CCS(=O)(=O)CC1 | 35.4% and 33% | 28.4 | 103 | 104 | 105 | 86 | 101 | 104
27 | CO/N=C(\C(=O)N[C@@H]1C(=O)N2C(C(=O)[O-])=C(C[n+]3ccn4ncccc43)CS[C@H]12)c1nsc(N)n1 [Cefozopran hydrochloride] | 108% and 99.3% | 101 | 100 | 114 | 99.4 | 106 | 95.2 | 95.9
28 | C[C@H]1[C@H](OC(=O)CCC(=O)O)O[C@@H]2O[C@@]3(C)CC[C@H]4[C@H](C)CC[C@@H]1[C@@]24OO3 [Artesunate] | 43.3% and 38.6% | 41.2 | 42.7 | 37.8 | 34.5 | 28.3 | 2.96 | 17.9
29 | CO[C@H]1/C=C/O[C@@]2(C)Oc3c(C)c(O)c4c(O)c(c(/C=N/N5CCN(C6CCCC6)CC5)c(O)c4c3C2=O)NC(=O)/C(C)=C\C=C\[C@H](C)[C@H](O)[C@@H](C)[C@@H](O)[C@@H](C)[C@H](OC(C)=O)[C@@H]1C [Rifapentine] | 87.7% and 92.5% | 87.4 | 78.3 | 109 | 56.2 | 67 | 56.1 | 57.2
30 | N=C(NOCC(O)CN1CCCCC1)c1cccnc1 (stereo not given) | 106% and 96.6% | 106 | 104 | 99.2 | 108 | 101 | 97.6 | 104
31 | C=CC(=O)Nc1cc2c(Nc3ccc(F)c(Cl)c3)ncnc2cc1OCCCN1CCOCC1 [CI-1033 (Canertinib)] | 66.7% and 78.1% | 61.7 | 52 | 61.5 | 12.8 | 15.9 | 27.6 | 31.4
32 | Cc1ccccc1N1C(=O)c2cc(S(N)(=O)=O)c(Cl)cc2NC1C (stereo not given) [Metolazone (Zaroxolyn)] | 104% and 99.9% | 96.7 | 96 | 99.7 | 99.5 | 97 | 101 | 98.3
33 | O=C1CN(/N=C/c2ccc(-c3ccc([N+](=O)[O-])cc3)o2)C(=O)N1 [Dantrolene sodium hemiheptahydrate] | 93.8% and 97.3% | 104 | 96.4 | 104 | 100 | 101 | 100 | 94.3
34 | C=C1C[C@@]23CC[C@H]4[C@@](C)(CCC[C@@]4(C)C(=O)O[C@@H]4O[C@H](CO)[C@@H](O)[C@H](O)[C@H]4O)[C@@H]2CC[C@]1(O[C@@H]1O[C@H](CO)[C@@H](O)[C@H](O)[C@H]1O)C3 [Rubusoside] | 100% and 97.7% | 101 | 110 | 104 | 104 | 103 | 104 | 114
35 | C[C@@H](C(=O)Nc1ccc(Cl)cc1)C1CCC(c2ccnc3ccc(F)cc23)CC1 (stereo not given in full) | 77% and 77.9% | 69.6 | 81 | 70.5 | 61.9 | 76.4 | 56.8 | 54.5
36 | CC(C)[C@H](O)C(=O)N[C@@H](C)C(=O)N[C@@H]1C(=O)N(C)CCc2ccccc21 | 106% and 107% | 106 | 96 | 107 | 109 | 105 | 101 | 111
37 | C=CC(=O)Nc1cc(Nc2nccc(-c3c[nH]c4ccccc34)n2)c(OC)cc1N(C)CCN(C)C | 12.6% and 20.8% | 24 | 6.47 | 9.15 | 0.38 | 0.41 | 0.35 | 0.67
38 | Cc1ccc(-n2nc(C(C)(C)C)cc2NC(=O)Nc2ccc(OCCN3CCOCC3)c3ccccc23)cc1 [BIRB 796 (Doramapimod)] | 80.2% and 83.8% | 92.3 | 81.8 | 104 | 81.4 | 88.1 | 93.7 | 101
39 | Cc1cc(O)cc(OC2OC(CO)C(O)C(O)C2O)c1 (stereo not given) [Orcinol glucoside] | 104% and 100% | 101 | 97.5 | 104 | 102 | 106 | 108 | 95.4
40 | COc1cc(/C=C/C(=O)O)ccc1O [Fumalic acid (Ferulic acid)] | 98.4% and 103% | 100 | 92.1 | 105 | 103 | 101 | 92.9 | 105
